# SIRT5 block – SIRT5 desuccinylase inhibitors, primary screen, biochemical, fluorescence imaging, single point, set 5 | NAD-dependent protein deacylase sirtuin-5, mitochondrial (Homo sapiens), Q9NXA8 | Purified SirT5, succinyl-peptide AMC, trypsin-coupled fluorescence | inhibition, % at 15 µM | 330,000 compounds, 1.1% hits | AID 652115, 2013; in the data active = inhibition above about 15%
# Target sequence (Q9NXA8 whole entry, looked up): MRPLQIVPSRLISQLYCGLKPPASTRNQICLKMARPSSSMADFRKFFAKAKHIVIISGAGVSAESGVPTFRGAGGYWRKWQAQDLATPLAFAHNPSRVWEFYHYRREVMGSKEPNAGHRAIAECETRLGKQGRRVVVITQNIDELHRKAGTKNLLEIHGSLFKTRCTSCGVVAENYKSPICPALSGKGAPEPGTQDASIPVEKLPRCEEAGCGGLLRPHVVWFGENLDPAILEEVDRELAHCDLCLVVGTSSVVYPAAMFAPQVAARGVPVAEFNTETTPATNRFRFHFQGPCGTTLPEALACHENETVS
# NSD2 HMT inh – NSD2 histone methyltransferase inhibitors, primary screen, biochemical, AlphaScreen, single concentration, set 2; Histone-lysine N-methyltransferase NSD2 (Homo sapiens), O96028; NSD2 peptide methylation, 120 min; inhibition, % at 12.5 µM; 310,000 compounds, 0.54% hits; in the data active = inhibition above about 50%
# CASP6 VEID inh – human caspase-6 inhibitors, primary screen, biochemical, VEID-R110 fluorescence, single point, set 2; P55212; purified caspase-6, Z-VEID-R110 cleavage fluorescence; inhibition, % at 12.5 µM; 350,000 compounds, 0.53% hits;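 active = mean inhibition across replicates at least about 35%, with every replicate also reaching that limit, limit read from the data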;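 note: 0% = median of neutral control wells and 100% = no fluorescence left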
# Target sequence (P55212 24-179 limits assumed): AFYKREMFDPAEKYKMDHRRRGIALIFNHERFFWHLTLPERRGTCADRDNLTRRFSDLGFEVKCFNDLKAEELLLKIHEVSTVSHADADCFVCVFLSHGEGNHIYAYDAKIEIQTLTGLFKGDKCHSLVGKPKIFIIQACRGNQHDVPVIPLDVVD
# Target sequence (P55212 194-293 limits assumed): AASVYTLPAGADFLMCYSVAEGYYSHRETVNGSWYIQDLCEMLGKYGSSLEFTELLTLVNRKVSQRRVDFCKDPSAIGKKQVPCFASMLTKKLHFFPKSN
# PfHsp90 set2 – growth inhibition of PfHsp90-expressing yeast, primary screen, antimalarial PfHsp90 inhibitor project, S. cerevisiae, BacTiter-Glo luminescence, single point, set 2; BacTiter-Glo ATP, 48 h; yeast lacking PDR1 and PDR3 efflux regulators; inhibition, % at 9.4 µM; 310,000 compounds, 0.32% hits;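 active = every replicate shows inhibition above about 80%, whatever the replicate mean, limit read from the data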;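 note: 0% = DMSO neutral controls and 100% = 20 µM radicicol positive controls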
# ARNT-TACC3 inh – disruptors of ARNT/TACC3 protein interaction, primary screen, biochemical, AlphaScreen, single concentration; AlphaScreen His-ARNT PAS-B/GST-TACC3 binding, luminescence; TACC3 fragment carries E629A point mutation; inhibition, % at 9.99 µM; Transforming acidic coiled-coil-containing protein 3 (Homo sapiens), Q9Y6A5; AID 623870, 2012; 390,000 compounds, 0.66% hits;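 active = mean inhibition of replicates at least 50% and at least half of replicates each reaching 50%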;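 note: 0% = complete ARNT plus TACC3 wells and 100% = ARNT alone without TACC3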
# ARNT Alpha ctr – AlphaScreen signal interference compounds, dose response, artefact control for ARNT-TACC3 interaction inhibitor project, biochemical, luminescence, cherry-pick | shares compounds with ARNT-TACC3 inh | His-ARNT PASB-GST AlphaScreen artifact counter-screen | AC50, µM (series often up to 68 µM), without a hit: at the top dose activity change, negative = signal decrease | 1,200 compounds, 50% hits;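 active = every separate test run was called active for a drop in luminescence, with AC50 within twice the top valid dose, actives reach about 71 µM in these data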
# Numbers without * were called inactive; ? = inconclusive; . = no result given; + = active, no number; [ ] = remark or other dose. Compounds with a hit are over-represented: about 2.1% of the library has one in this group of screens.
SMILES,SIRT5 block,NSD2 HMT inh,CASP6 VEID inh,PfHsp90 set2,ARNT-TACC3 inh,ARNT Alpha ctr
O=C(CSc1ccc2nnc(-c3ccccn3)n2n1)Nc1ccccc1F,0,0,8,-5,53*,-34%
Oc1cccc(C(Nc2nccs2)c2ccc3cccnc3c2O)c1 (stereo unspecified),-11,1,1,14,40,.
CC(=O)Nc1cccc(NC(=O)CSc2ccc(-c3ccccn3)nn2)c1,0,-12,-1,26,58*,14µM*
CC(C)NC(=O)Nc1ccc2c(c1)CC(=O)N([C@H](C)CO)C[C@H](C)[C@H](CN(C)S(=O)(=O)c1cccs1)O2,7,.,1,.,108*,-10%[38 µM]
Cc1[nH]n(-c2ccccc2)c(=O)c1C(c1ccc(O)c([N+](=O)[O-])c1)c1c(C)[nH]n(-c2ccccc2)c1=O,.,5,.,-25,10*,-9%
CCOC(=O)c1ccc(NC(=O)CC2OCCN(CC)C2=O)cc1 (stereo unspecified),.,3,.,?,.,.
O=C(COC(=O)CC1CC2CCC1C2)NCc1ccc(Cl)cc1 (stereo unspecified),.,-2,3,.,-9,.
CC(C)NC(=O)N(C)C[C@H]1Oc2ncc(C#Cc3ccc(F)cc3)cc2C(=O)N([C@H](C)CO)C[C@@H]1C,1,.,-1,.,-4,.
c1ccc(N=Nc2ccc3cccccc2-3)cc1,3,41,1,-1,57*,3.2µM*
O=C(CSc1nnc(-c2ccccn2)o1)Nc1ccccc1F,-2,-5,1,-18,59*,-10%
O=C(N[C@@H]1CC[C@@H](CCn2cc(-c3ccccn3)nn2)O[C@H]1CO)c1ccccc1,3,.,-6,.,74*,41µM*
CC(/C=C1\SC(=S)N(CCCC(=O)Nc2ccc(C(=O)O)cc2)C1=O)=C\c1ccccc1,.,10,.,-12,.,.
C[C@H]1CN([C@@H](C)CO)C(=O)c2cc(NC(=O)Nc3cccc4ccccc34)ccc2O[C@@H]1CN(C)C(=O)Nc1ccc(C(F)(F)F)cc1,10,.,-2,.,+,-31%[42 µM]
CC(C)Nc1nc(NC(C)C)nc(C(=O)OCCO)n1,.,.,1,9,57*,-13%
O=C(Nc1nc(-c2ccccn2)cs1)c1ccc(F)c(S(=O)(=O)N2CCOCC2)c1,3,-1,12,-14,68*,9µM*
c1ccc(-c2nccc(-c3ccco3)n2)nc1,-2,0,-3,.,59*,57µM*
C[C@@H]1CN([C@H](C)CO)C(=O)c2cc(-c3cccc(C#N)c3)cnc2O[C@@H]1CN(C)C(=O)C1CCC1,4,.,-2,.,-10,.
C[C@H]1CN([C@@H](C)CO)C(=O)c2cc(C#CC3CCCC3)cnc2O[C@H]1CN(C)Cc1ccncc1,-6,.,5,.,-5,.
O=C(NCCCn1ccnc1)C(=O)NCC1OCCN1S(=O)(=O)c1ccccc1 (stereo unspecified),-2,-3,-73,-23,57*,62µM*
C[C@H](CO)N1C[C@H](C)[C@@H](CN(C)C(=O)Nc2ccc(C(F)(F)F)cc2)OCCCC[C@H](C)Oc2ccc(NS(=O)(=O)c3cccs3)cc2C1=O,4,.,-3,.,-7,.
COc1c(O)cccc1/C=N/NC(=O)Cn1ccnc1C,.,.,-2,-12,61*,-25%
O=C(Cc1ccncc1)N1CC(=O)N2[C@H](C1)[C@@H](c1ccc(C3=CCCC3)cc1)[C@@H]2CO,1,.,0,.,.,.
O=C(C1CCCC1)N1CC[C@@H]2[C@H](CO)Nc3ccc(C4=CCCCC4)cc3[C@@H]21,-8,.,0,.,.,.
Cc1ccoc1C(=O)NCCCNC(=O)c1occc1C,.,-57,.,-27,56*,-7%
CCN(CC)c1ccc(S(=O)(=O)N2CCOCC2)cc1NC(=O)CNCc1ccccc1,-2,2,0,-12,2,.
SMILES,SIRT5 block,NSD2 HMT inh,CASP6 VEID inh,PfHsp90 set2,ARNT-TACC3 inh,ARNT Alpha ctr
COc1cccc(/C=N/Nc2ccnc(=O)[nH]2)c1O,3,-1,0,13,57*,60µM*
Cn1c(CNc2ccccc2O)nc2ccccc21,0,.,4,-10,67*,-32%
O=C(CN1C(=O)NC2(CCCC2)C1=O)Nc1ccc(S(=O)(=O)N2CCOCC2)cc1,18*,-5,1,20,-6,.
O=C(NCCN1CCCCC1)c1cc(-c2ccccc2)on1,.,.,.,.,.,5%[38 µM]
O=S(=O)(N[C@@H]1CC[C@H](CCn2cc(-c3ccccn3)nn2)O[C@H]1CO)c1cccc(Cl)c1,2,.,-1,.,69*,34µM*
Cc1c(CC(=O)O)c(=O)oc2c(C)c(OCc3c(F)cccc3Cl)ccc12,-23,2,0,-1,-22,.
CN(CC(=O)O)Cc1nc2ccccc2[nH]1,.,.,.,-29,88*,51µM*
CCNC(=O)[C@H]1[C@H](CO)[C@H]2Cn3c(ccc(-c4ccncc4)c3=O)[C@H]2N1Cc1ccccc1,-2,.,2,.,-31,.
COc1cccc(S(=O)(=O)N(C)C[C@H]2Oc3cc(C4=CCCCC4)ccc3S(=O)(=O)N([C@@H](C)CO)C[C@@H]2C)c1,-1,.,0,.,-14,.
COc1ccc2c3c([nH]c2c1)[C@H](CO)N(Cc1nccs1)CC31CN(Cc2nccs2)C1,-3,.,-5,.,.,.
Cc1ccc(S(=O)(=O)N(C)C[C@H]2OCc3ccccc3-c3c(n(C)c4ccccc34)C(=O)N([C@H](C)CO)C[C@@H]2C)cc1,10,.,0,.,8,.
CCCNC(=O)N1CC2(C1)[C@@H](c1ccccc1)[C@@H](CO)N2C(=O)c1cccnc1,0,.,-1,.,.,.
Cn1c(-c2ccccc2)cnc1Nc1nc(-c2ccccn2)nnc1-c1ccccc1,.,.,.,.,.,2.6µM*
CNC(=O)C[C@@H]1CC[C@H]2[C@H](COc3ccc(NC(=O)C4CCCCC4)cc3C(=O)N2C)O1,-2,.,1,.,-17,.
COc1cc(NC(=O)c2cccnc2)c(Cl)cc1NC(=O)c1ccccc1,-1,-1,64*,0,-6,.
C[C@H](CO)N1C[C@H](C)[C@H](CN(C)Cc2ccc(Oc3ccccc3)cc2)Oc2ccc(NS(=O)(=O)c3cn(C)cn3)cc2C1=O,3,.,2,.,-6,.
O=C(N[C@H]1CC[C@@H](CCn2cc(-c3ccccn3)nn2)O[C@H]1CO)c1ccccc1,5,.,-7,.,81*,33µM*
